Source: PubChem BioAssay AID1063 (University of Pittsburgh Molecular Library Screening Center, 2008)
Out of some 200,000 compounds screened, about 18,000 (9%) were called active. What follows is part of a selection rich in actives, with near analogues and random picks from the rest. Unmarked numbers belong to inactive results. Rule as the data show it: active = inhibition above about 50%; inactive = the rest.

Test: Leishmania major promastigote growth inhibition, primary screen (AID 1063);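 also: promastigotes grown with compound for 44 hours at 28 °C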
Conditions: Leishmania major promastigotes, resazurin fluorescence viability; at 10 µM; hits give high values

Compound	inhibition
CCn1c(CSc2nc(C)cc(C)n2)nnc1SCC(N)=O	-0.87%
C/C(=N/NC(=O)CCc1ccccc1)c1ccco1	11.8%
CCNC(=O)N1c2ccccc2Sc2ccccc21	4.94%
Cc1ccccc1-n1cc(CNC(=O)CC2C(=O)NCCN2C/C=C/c2ccccc2)cn1 (stereo unspecified)	-1.38%
O=C(c1ccc(Cl)cc1)c1ccc(OCC(O)CN2CCCCC2)cc1 (stereo unspecified)	99.2% (active)
OC(COc1cccc2ccccc12)CN1CCN(c2ccccn2)CC1 (stereo unspecified)	-1.28%
COc1ccc(CC(=O)Nc2ccc(C(=O)NC(C)(C)C)cc2)cc1	-5.15%
Cc1cc(/C=N/NC(=O)c2cccnc2)c(C)n1CC(C)C	-1.49%
Cc1cc(=O)[nH]c(N/N=C/c2c(C)nn(-c3ccccc3Cl)c2Cl)n1	-2.53%
CCOC(=O)Cc1cc(=O)[nH]c(=O)[nH]1	-1.79%
Cc1c(C(=O)CN2CCOCC2)[nH]c2ccccc12	-3.24%
CCOc1cccc(-c2nn3c(-c4ccccn4)nnc3s2)c1	6.06%
CC[C@H]1CN2CCc3cc(OC)c(OC)cc3[C@@H]2C[C@@H]1C[C@H]1NCCc2cc(OC)c(OC)cc21	100% (active)
CCCCNS(=O)(=O)c1ccc2nc(SCC(=O)Nc3cc(C)cc(C)c3)[nH]c2c1	-3.48%
Nc1c(NCCc2ccccc2)c2ccccc2oc1=O	-2.7%
NNc1nc2c(Cl)cccc2s1	99.1% (active)
CCN(CC)S(=O)(=O)c1ccc(N(C)CCc2ccc(OC)c(OC)c2)nc1	20.7%
CCc1nc2ccccc2c(C(=O)OC2CCCCC2=O)c1C (stereo unspecified)	7.85%
CC(C)(C)C(=O)CN1C2=NCCN2c2ccccc21	-5.39%
CCOC(=O)/C(=N\Nc1ccccc1Cl)N(C)C1CCS(=O)(=O)C1 (stereo unspecified)	-1.23%
Cc1cc(NS(=O)(=O)c2ccc(NC(=O)c3cccc(OC(F)F)c3)cc2)nc(C)n1	-1.79%
Cc1cc(C)cc(C(=O)NCC(=O)OCC(=O)N2CCCCC2)c1	-9.27%
COc1ccc([N+](=O)[O-])cc1NC(=O)CCc1ccccc1	-3.05%
O=C(Nc1cccc(Cl)c1N1CCOCC1)c1ccc2c(c1)OCCO2	11.1%

Compound	inhibition
O=C(Nc1nc2cc3c(cc2s1)OCCO3)c1cccc(S(=O)(=O)N2CCOCC2)c1	99.1% (active)
Fc1ccccc1C(c1nnnn1Cc1ccc2c(c1)OCO2)N1CCN(Cc2ccccc2)CC1 (stereo unspecified)	26.7%
COCCCNC(=O)CNC(=S)N(Cc1cc(OC)c(OC)c(OC)c1)C1CCCC1	-3.29%
Cc1cc(N2CCN(Cc3ccc4c(c3)OCO4)CC2)n2ncnc2n1	12.7%
Clc1ccc(-c2ncc3ccccn23)c(Cl)c1	4.32%
O=C(CC1C(=O)NCCN1CC(c1ccccc1)c1ccccc1)NCCc1cn[nH]c1 (stereo unspecified)	-0.14%
Cc1ccc(S(=O)(=O)N2CCC(N3CCCCCC3)CC2)cc1	95.3% (active)
Cc1ccc(NC(=O)CN2CCc3ccccc3C2)cc1	-2.33%
CC(=O)Nc1ccccc1OC(=O)N1CCOCC1	-2.48%
COc1ccc(-c2cn3ccsc3n2)cc1	0.76%
COc1ccccc1C(=O)NN1C(=O)C2C3C=CC(O3)C2C1=O (stereo unspecified)	-5.97%
Fc1ccc(CNCc2ccc(Br)cc2)cc1	84.8% (active)
Cc1[nH][nH]c(=O)c1C(c1ccc2c(c1)OCO2)c1c(C)[nH][nH]c1=O	25.9%
C/C(CC(=O)Nc1cccc(C(F)(F)F)c1)=N\NC(=O)C(=O)NCC(C)C	-8.72%
Cc1cc(C(=O)OCC(=O)N2c3ccccc3NC(=O)C2(C)C)c(C)n1-c1ccccc1	21.6%
Cc1ccc(C(C)(C)C)c(OCCCCN2CCCC2)c1	87.1% (active)
COc1ccc(/C=C/C(=O)NC(=S)NN2CCCCC2c2cccnc2)cc1 (stereo unspecified)	69.9% (active)
COc1ccccc1C(c1nnnn1CC1CCCO1)N1CCN(c2ccccc2)CC1 (stereo unspecified)	6.1%
CN(C(=O)CSc1nnc(-c2c[nH]c3ccccc23)o1)C1CCS(=O)(=O)C1 (stereo unspecified)	0.33%
Cc1ccc(CN2CCN(Cc3ccccc3-c3ccco3)CC2CCO)o1 (stereo unspecified)	3.16%
COc1cc(/C=N/n2c(C)n[nH]c2=S)ccc1OCc1ccccc1	36.4%
CC1=C(C(=O)Nc2cc(C)ccn2)C(c2cnn(C)c2)C2=C(CC(c3ccccc3)CC2=O)N1 (stereo unspecified)	1%
Cc1cccc(C(=O)NCCCN2CCCC2=O)c1	-4.51%
CCN(CC)CCNc1nc(-c2ccc(OC(F)F)cc2)c(C)s1	99.4% (active)

Compound	inhibition
Nc1ccc(C(=O)OCC(=O)NC2CCCc3ccccc32)cc1[N+](=O)[O-] (stereo unspecified)	-5.78%
Cc1ccc(C(=O)O)cc1N1C(=O)CCCC1=O	-2.53%
COc1ccc(/C=C/C(=O)Nc2ccc3c(c2)OCCO3)cc1OC	13.8%
CCNS(=O)(=O)c1ccc(NC(=O)Nc2cccc(OC)c2)cc1	3.37%
O=C1NC(c2cccc(Cl)c2)Nc2ccccc21 (stereo unspecified)	-1.93%
COc1cc(NC(=O)c2cccs2)ccc1NC(=O)c1ccccc1Cl	0.19%
CCN(CC)c1ccc(/C=N/Nc2nc(C)cc(C)n2)c(O)c1	99.8% (active)
C=CCn1c(SCc2cc(C(=O)OC)c(C)o2)nnc1-c1ccncc1	-5.9%
COc1ccc(/C=N/n2c(C)cc(C)cc2=O)cc1	-6.47%
COc1ccc2c(c1OC)C(=O)OC2Nc1nc(-c2ccccc2)cs1 (stereo unspecified)	99.8% (active)
CCCc1cc(=O)[nH]c(SCC(=O)c2cc(C)n(CCC)c2C)n1	11.3%
CN1CCN(S(=O)(=O)c2cccc(C(=O)O)c2)CC1	-1.21%
CCn1c(N)c(Br)c(=O)[nH]c1=O	-8.78%
CCC(O)C1CCN(Cc2cn(-c3ccc(OC)cc3)nc2-c2cccc(F)c2)CC1 (stereo unspecified)	30.3%
Cc1ccc(S(=O)(=O)N(Cc2ccc(Cl)cc2)c2ccccc2C(=O)NCc2cccnc2)cc1	93.2% (active)
Cc1nccn1CC(=O)N/N=C/c1ccc(O)c(O)c1	-6.58%
O=C(NNC(=O)c1cc2c(s1)CCCC2)c1ccccc1	78.1% (active)
C/C=C/c1ccc(OCC(O)CN2CCCCCCC2)c(OC)c1 (stereo unspecified)	-0.01%
N/C(=N\OC(=O)COc1ccc([N+](=O)[O-])cc1)c1ccc(Br)cc1	-2.89%
Cc1ccc(C)c(Cn2cnc3c(oc4ccccc43)c2=O)c1	-7.39%
O=C1/C(=C\c2ccsc2)NC(=S)N1c1ccccc1	-4.28%
CC(C)(C)NC(=O)Cn1cnc2cc([N+](=O)[O-])ccc2c1=O	3.94%
Cc1nn(C)c(C)c1CN(C(=O)CCc1nnc(Cc2c[nH]c3ccccc23)o1)C(C)C	-4.01%
Cc1cc(C)nc(N/N=C/c2c(C)oc3ccccc23)n1	3.92%

Compound	inhibition
O=S(=O)(c1ccc(OCC(O)CN2CCN(c3ccccc3Cl)CC2)cc1)N1CCOCC1 (stereo unspecified)	68.2% (active)
O=C(NC1(C(F)(F)F)NC(=O)N(C2CCCCC2)C1=O)c1ccco1 (stereo unspecified)	-0.8%
CCOC(=O)c1c(NC(=O)CCl)sc(C(=O)N(CC)CC)c1C	100% (active)
COc1cccc2c1OCC(CN1CCN(C3CCCCC3)C(CCO)C1)=C2 (stereo unspecified)	11.6%
CS(=O)(=O)N(CC(=O)NCc1ccco1)c1ccc2c(c1)OCO2	7.89%
Cc1nc2ccc(C(=O)N3CCN(c4ccccc4)CC3)cc2s1	-9.02%
C=CCN(CC=C)S(=O)(=O)c1ccc(C(=O)Nc2nc3c(s2)CCc2ccccc2-3)cc1	25.3%
Cc1ccccc1C(=O)OC1OC(=O)C(Cl)=C1Nc1ccccc1 (stereo unspecified)	2.63%
Cc1ccc(N(C(=O)c2ccc(S(=O)(=O)N(C)C)cc2)C2C=CS(=O)(=O)C2)cc1 (stereo unspecified)	5.35%
Fc1cc(F)c2nc(N3CCOCC3)sc2c1	-5.44%
CCc1nc2oc3ccccc3c(=O)c2c(=O)n1Cc1ccc(OC)cc1	8.88%
Cn1ccc(=NC=C(C#N)C#N)c2ccccc21	7.93%
c1ccc2c(c1)CSc1sccc1C2=C1CCNCC1	58.3% (active)
Cc1cc(C)n(-c2nnc(N3CCN(c4ccccc4)CC3)nn2)n1	10.3%
COc1ccc(Cl)cc1C(=O)NNC(=S)NC1CCCC1	17.1%
Cc1oc2c(c1C(=O)N1CCOCC1)C(=O)c1ccccc1C2=O	99.7% (active)
Cc1cc(C)n(-c2ccc3nncn3n2)n1	-5.45%
CC(=O)c1sc(NC(=O)CCCOc2ccccc2C)nc1C	-7.25%
CCc1ccc(C(=O)OCC(=O)NCC(F)(F)F)cc1	4.83%
CCOC(=O)/C(=N\Nc1ccccc1[N+](=O)[O-])c1csc(Nc2ccccc2)n1	15.4%
Cc1ccccc1OCCOc1ccc([N+](=O)[O-])cc1/C=N/n1cnnc1	37.6%
COc1cccc(NC(=O)NCc2ccc(F)cc2)c1	2.02%
NC(=O)c1ccc(CN2CCC(Cc3ccccc3)CC2)cc1	86.9% (active)
CN(CCC1CCOCC1)Cc1cn[nH]c1-c1ccc(-c2ccccc2)cc1	66.8% (active)
